{"source": "PubChem BioAssay (NCATS)", "note": "Several values for one entry are separate records, joined by “and”; a condition that tells them apart may be missing. Identical values can stand only once. Inconclusive results are not listed. Entries that show only a call come without a potency. Activity calls are given as the source filed them. Calls follow the shape of the dose curve; as a rule, active = well fitted inhibition curve with a large enough effect; inconclusive = small, poorly fitted or top-dose-only effect; inactive = flat fitted curve, though single readings scatter."}
{"experiment": "Primary qHTS for inhibitors of nuclear receptor binding SET domain protein 2 (NSD2) in an isogenic RCH-ACV NSD2 p.E1099K mutant (9B) (AID 1645876); also: nearly all actives have a fitted effect of over 70% in size; also: potency is read from the fitted curve at half-maximal effect", "details": "RCH-ACV NSD2 E1099K (9B) viability, CellTiter-Glo, 72 h; series mostly up to 44.9 µM"}
{"molecule": "C[N+]1(C)CCCC(OC(=O)C(O)(c2ccccc2)c2ccccc2)C1", "note": "(stereo unspecified)", "Potency": "inactive"}
{"molecule": "CCCCCC(N)=O", "Potency": "inactive"}
{"molecule": "Cc1ncc(CO)c(CN)c1O", "Potency": "inactive"}
{"molecule": "NC(=O)NC1NC(=O)NC1=O", "note": "(stereo unspecified)", "Potency": "inactive"}
{"molecule": "CCN[C@H]1CN(CCCOC)S(=O)(=O)c2sc(S(N)(=O)=O)cc21", "Potency": "inactive"}
{"molecule": "CC[C@]12CCCN3CCc4c(n(c5ccccc45)[C@@](O)(C(=O)OC)C1)[C@@H]32", "Potency": "inactive"}
{"molecule": "O=S1(=O)OC(c2ccc(O)cc2)(c2ccc(O)cc2)c2ccccc21", "Potency": "inactive"}
{"molecule": "C[N+](C)(C)CC(O)CC(=O)[O-]", "note": "(stereo unspecified)", "Potency": "inactive"}
{"molecule": "COc1ccc2cc(CCC(C)=O)ccc2c1", "Potency": "inactive"}
{"molecule": "CCOC(N)=O", "Potency": "inactive"}
{"molecule": "COc1cc(O)cc(O)c1", "Potency": "inactive"}
{"molecule": "CC(=O)[C@@]1(O)CC[C@H]2[C@@H]3C[C@H](C)C4=CC(=O)C=C[C@]4(C)[C@@]3(F)[C@@H](O)C[C@@]21C", "Potency": "inactive"}
{"molecule": "Cc1ccsc1C(=CCCN1CCC[C@@H](C(=O)O)C1)c1sccc1C", "Potency": "inactive"}
{"molecule": "O=C(O)CCCc1ccccc1", "Potency": "inactive"}
{"molecule": "CC1CCc2cc(F)cc3c(=O)c(C(=O)O)cn1c23", "note": "(stereo unspecified)", "Potency": "inactive"}
{"molecule": "O=C(O)c1ccccc1OP(=O)(O)O", "Potency": "inactive"}
{"molecule": "CC1(C)[C@@H](OC(=O)CCC(=O)O)CC[C@]2(C)[C@H]3C(=O)C=C4[C@@H]5C[C@@](C)(C(=O)O)CC[C@]5(C)CC[C@@]4(C)[C@]3(C)CC[C@@H]12", "Potency": "inactive"}
{"molecule": "COC(=O)N/N=C/c1c[n+]([O-])c2ccccc2[n+]1[O-]", "Potency": "23.7 µM (active)"}
{"molecule": "Cc1cc(O)cc(C)c1Cl", "Potency": "inactive"}
{"molecule": "CC(=O)Oc1cccc(C)c1", "Potency": "inactive"}
{"molecule": "O=c1[nH]c(=O)n([C@H]2C[C@H](O)[C@@H](CO)O2)cc1I", "Potency": "3.35 µM (active) and 662 nM (active)"}
